PubChem BioAssay (NCATS)
“And” between values parts separate entries of the source, which are not always exact repeats. Equal values may be shown once. Results filed as inconclusive are left out. The source made the active and inactive calls. Unless noted, calls come from the whole dose curve; as a rule, active = well fitted curve in the direction sought with a large enough effect; inconclusive = small, poorly fitted or top-dose-only effect, or another doubt; inactive = no such curve, though single readings can be large; an effect the other way counts as inactive or inconclusive.

Assays:
[1] = qHTS Screen of the MIPE 4.0 Collection Against Ewings Sarcoma (RDES) (AID 1259252); note: nearly all actives have a fitted effect of over 35% in size; note: potency is the fitted concentration of half-maximal effect
Summary of the method: (§1)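 After a 4 h attachment period in RPMI/5% FBS, cells were pin-dosed with test compounds; DMSO served as negative and 9.2 uM bortezomib (final) as positive control. Luminescent CellTiter-Glo signal at 48 h defined viability.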

[2] = qHTS Screen of the MIPE 4.0 Collection Against Ewings Sarcoma (TC71) (AID 1259253); note: nearly all actives have a fitted effect of over 40% in size; note: potency is the fitted concentration of half-maximal effect
Summary of the method: as §1

[3] = qHTS Screen of the MIPE 4.0 Collection Against Ewings Sarcoma (EW8) (AID 1259255); note: nearly all actives have a fitted effect of over 35% in size; note: potency is the fitted concentration of half-maximal effect
Summary of the method: as §1

[4] = qHTS Screen of the MIPE 4.0 Collection Against Ewings Sarcoma (TC32) (AID 1259256); note: nearly all actives have a fitted effect of over 45% in size; note: potency is the fitted concentration of half-maximal effect
Summary of the method: as §1

[5] = NS1 protein of Zika virus - qHTS assay to identify small molecule inhibitors in human HEK 293 cells (AID 1347053); note: nearly all actives have a fitted effect of over 55% in size; note: potency is the fitted concentration of half-maximal effect
Summary of the method: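 HEK 293 cells, seeded 20 h at 37 C, were pretreated with compound 1 h, then infected with ZIKV MR766 (MOI = 0.5) for 24 h. NS1 was read by TR-FRET with two anti-NS1 antibodies, normalized to uninfected and infected wells.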

[6] = qHTS of pediatric cancer cell lines to identify multiple opportunities for drug repurposing: Primary screen for TC32 cells (AID 1347089); note: nearly all actives have a fitted effect of over 60% in size; note: potency is the fitted concentration of half-maximal effect
Summary of the method: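 Luminescent ATP read-out (CellTiter-Glo) of metabolically active TC32 cells after 48 h exposure. Concentration-response curves came from 11-point (MIPE, 0.78 nM–46 µM) or 8-point (NPC, 0.59 nM–46 µM) primary titrations; follow-up used 11 points.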

[7] = qHTS of pediatric cancer cell lines to identify multiple opportunities for drug repurposing: Primary screen for DAOY cells (AID 1347090); note: nearly all actives have a fitted effect of over 55% in size; note: potency is the fitted concentration of half-maximal effect
Summary of the method: (§2)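 Cell viability, CellTiter-Glo luminescence; 500-1,000 cells/well, 8- or 11-point titration, 48 h compound exposure at 37 degrees C, 5% CO2. Controls: DMSO neutral, bortezomib 2.3 µM final as positive.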

[8] = qHTS of pediatric cancer cell lines to identify multiple opportunities for drug repurposing: Primary screen for SJ-GBM2 cells (AID 1347091); note: potency is the fitted concentration of half-maximal effect
Summary of the method: as §2

[9] = Natriuretic polypeptide receptor (hNpr1) antagonism - Pilot counterscreen GloSensor control cell line (AID 1347045; calls by dose curve; note: series mostly up to about 38 µM)
Summary of the method: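 HEK293 cells carrying the GloSensor cGMP sensor (GIP/pGS-40F) were loaded with 2% GloSensor reagent for 2 h, exposed to compounds for 30 min, and then stimulated with 50 uM sodium nitroprusside for 20 min at room temperature.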

[10] = target: Atrial natriuretic peptide receptor 1 (Homo sapiens) (UniProt P16066); test: Natriuretic polypeptide receptor (hNpr1) antagonism - Pilot screen (AID 1347049; calls by dose curve;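 note: agonist-evoked cGMP luminescence read 20 min after hNppA addition; series mostly up to about 58 µM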)
Chain of Atrial natriuretic peptide receptor 1 (Homo sapiens) (P16066 whole entry, looked up): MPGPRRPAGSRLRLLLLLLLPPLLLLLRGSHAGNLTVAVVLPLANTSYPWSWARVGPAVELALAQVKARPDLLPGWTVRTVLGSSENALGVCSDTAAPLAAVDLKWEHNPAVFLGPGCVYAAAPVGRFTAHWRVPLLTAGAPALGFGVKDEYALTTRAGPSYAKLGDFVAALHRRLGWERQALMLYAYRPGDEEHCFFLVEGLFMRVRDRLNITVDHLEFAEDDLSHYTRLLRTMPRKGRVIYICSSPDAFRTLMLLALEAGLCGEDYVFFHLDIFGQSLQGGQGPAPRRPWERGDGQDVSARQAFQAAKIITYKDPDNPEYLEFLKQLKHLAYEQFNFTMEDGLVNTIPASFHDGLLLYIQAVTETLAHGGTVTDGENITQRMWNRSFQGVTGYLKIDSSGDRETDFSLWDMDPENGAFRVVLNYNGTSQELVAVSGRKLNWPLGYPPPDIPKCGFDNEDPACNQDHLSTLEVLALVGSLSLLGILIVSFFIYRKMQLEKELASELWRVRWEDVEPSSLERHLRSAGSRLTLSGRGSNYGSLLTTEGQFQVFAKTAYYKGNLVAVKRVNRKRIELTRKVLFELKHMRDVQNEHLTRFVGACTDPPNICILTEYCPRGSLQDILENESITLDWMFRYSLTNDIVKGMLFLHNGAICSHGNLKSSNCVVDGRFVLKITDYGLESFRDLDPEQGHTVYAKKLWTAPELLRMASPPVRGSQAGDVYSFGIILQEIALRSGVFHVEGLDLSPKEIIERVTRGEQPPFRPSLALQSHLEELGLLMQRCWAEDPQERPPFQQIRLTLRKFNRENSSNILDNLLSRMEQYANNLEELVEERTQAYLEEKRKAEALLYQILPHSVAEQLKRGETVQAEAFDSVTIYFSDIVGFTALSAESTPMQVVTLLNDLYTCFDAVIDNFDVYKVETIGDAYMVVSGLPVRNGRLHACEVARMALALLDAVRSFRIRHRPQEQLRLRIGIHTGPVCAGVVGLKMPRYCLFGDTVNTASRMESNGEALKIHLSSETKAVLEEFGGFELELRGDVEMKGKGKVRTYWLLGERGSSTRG
Summary of the method: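 Readout is cGMP-driven firefly luciferase luminescence in HEK293 cells carrying hNpr1 and a PDE5-domain GloSensor, read before and 20 min after 0.1 nM hNppA stimulation. Cells had 2% substrate reagent for 2 h and test compound for 30 min.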

[11] = target: Atrial natriuretic peptide receptor 2 (Homo sapiens) (UniProt P20594); test: Natriuretic polypeptide receptor (hNpr2) antagonism - Pilot subtype selectivity assay (AID 1347050; calls by dose curve)
Chain of Atrial natriuretic peptide receptor 2 (Homo sapiens) (P20594 whole entry, looked up): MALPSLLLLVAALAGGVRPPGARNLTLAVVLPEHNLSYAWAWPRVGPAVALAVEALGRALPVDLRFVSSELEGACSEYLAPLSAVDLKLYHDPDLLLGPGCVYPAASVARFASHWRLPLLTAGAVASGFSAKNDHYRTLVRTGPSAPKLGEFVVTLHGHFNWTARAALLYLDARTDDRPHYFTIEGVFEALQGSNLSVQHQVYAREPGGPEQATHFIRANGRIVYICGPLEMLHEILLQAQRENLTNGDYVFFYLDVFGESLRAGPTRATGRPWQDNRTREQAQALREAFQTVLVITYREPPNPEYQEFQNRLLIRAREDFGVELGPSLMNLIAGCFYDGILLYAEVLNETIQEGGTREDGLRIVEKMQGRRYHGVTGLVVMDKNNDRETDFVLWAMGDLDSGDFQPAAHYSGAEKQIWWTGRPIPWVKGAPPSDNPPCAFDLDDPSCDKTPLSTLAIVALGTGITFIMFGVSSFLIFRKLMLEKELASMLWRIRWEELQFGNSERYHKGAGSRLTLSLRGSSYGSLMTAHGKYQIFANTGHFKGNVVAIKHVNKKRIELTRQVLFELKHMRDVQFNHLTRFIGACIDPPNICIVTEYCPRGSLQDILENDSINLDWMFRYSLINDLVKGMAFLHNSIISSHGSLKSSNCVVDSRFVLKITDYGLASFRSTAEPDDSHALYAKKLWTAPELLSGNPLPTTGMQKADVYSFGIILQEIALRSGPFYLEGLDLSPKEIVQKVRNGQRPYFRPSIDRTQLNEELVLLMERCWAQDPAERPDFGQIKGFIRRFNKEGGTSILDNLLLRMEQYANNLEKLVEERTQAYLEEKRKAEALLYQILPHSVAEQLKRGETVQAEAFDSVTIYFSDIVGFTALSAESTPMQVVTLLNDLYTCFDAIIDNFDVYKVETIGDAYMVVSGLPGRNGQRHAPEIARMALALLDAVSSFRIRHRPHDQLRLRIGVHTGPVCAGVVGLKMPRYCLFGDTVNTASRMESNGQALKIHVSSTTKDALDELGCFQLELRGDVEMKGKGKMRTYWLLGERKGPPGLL
Summary of the method: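 Pilot selectivity screen against hNpr2: HEK293 cGMP-sensor cells are treated with LOPAC1280 compounds, then with hNppC peptide at 1 nM final. The cGMP-driven luminescence change over 20 min at room temperature is the read-out.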

[12] = target: Parathyroid hormone/parathyroid hormone-related peptide receptor (Homo sapiens) (UniProt Q03431); test: qHTS for PTHR1 Agonists: Optimization Screen against the NCGC LOPAC library (AID 1347079);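 note: GloSensor cAMP luminescence in HEK-293 GP2 cells expressing human PTHR1 with IBMX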
Chain of Parathyroid hormone/parathyroid hormone-related peptide receptor (Homo sapiens) (Q03431 whole entry, looked up): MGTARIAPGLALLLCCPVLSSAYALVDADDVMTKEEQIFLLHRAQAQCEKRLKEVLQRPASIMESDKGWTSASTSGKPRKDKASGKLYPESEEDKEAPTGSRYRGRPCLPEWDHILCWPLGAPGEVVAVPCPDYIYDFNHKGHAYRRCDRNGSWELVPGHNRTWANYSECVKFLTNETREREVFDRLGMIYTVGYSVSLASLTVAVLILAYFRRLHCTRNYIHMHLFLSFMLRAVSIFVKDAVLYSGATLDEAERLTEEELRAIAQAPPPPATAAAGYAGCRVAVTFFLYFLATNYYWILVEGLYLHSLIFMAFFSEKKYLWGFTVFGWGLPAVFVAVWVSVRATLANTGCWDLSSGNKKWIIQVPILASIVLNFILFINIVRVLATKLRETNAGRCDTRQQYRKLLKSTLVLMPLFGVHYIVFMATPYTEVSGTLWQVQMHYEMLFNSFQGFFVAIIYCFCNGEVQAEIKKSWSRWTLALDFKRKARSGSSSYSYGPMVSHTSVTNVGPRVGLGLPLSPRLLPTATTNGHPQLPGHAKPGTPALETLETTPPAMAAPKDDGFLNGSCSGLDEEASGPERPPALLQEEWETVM
Summary of the method: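 Compounds were tested across a qHTS titration. PTHR1-expressing GP2 cells report cAMP rises via GloSensor luminescence after 1 hr compound exposure at 37C with IBMX present.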

[13] = P-glycoprotein substrates identified in KB-8-5-11 adenocarcinoma cell line, qHTS therapeutic library screen (AID 1346987); note: nearly all actives have a fitted effect of over 65% in size; note: potency is the fitted concentration of half-maximal effect
Summary of the method: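 KB-8-5-11: colchicine-selected sub-line of KB-3-1 over-expressing P-gp; assay medium lacked colchicine. 72 h drug exposure at 37 degree C, CellTiter-Glo.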

[14] = P-glycoprotein substrates identified in KB-3-1 adenocarcinoma cell line, qHTS therapeutic library screen (AID 1346986); note: nearly all actives have a fitted effect of over 60% in size
Summary of the method: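 Counter-screen: cherry-picked hits retested in the KB pair and in HEK-293 pcDNA/MDR-19 cells ± tariquidar. Primary screen used 72 h CellTiter-Glo viability in KB-3-1 and KB-8-5-11.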

[15] = target: T1, Tyrosine-protein phosphatase non-receptor type substrate 1 (Homo sapiens) + Leukocyte surface antigen CD47 (Homo sapiens) (UniProt P78324+Q08722); test: CD47-SIRPalpha protein protein interaction - LANCE assay qHTS validation (AID 1347057; active = well fitted curve in the direction sought with a large enough effect in the signal ratio, with a control signal flat, not every such curve was filed as active; the % refers to the signal ratio; note: series mostly up to about 38 µM)
T1 sequence (P78324 whole entry, looked up): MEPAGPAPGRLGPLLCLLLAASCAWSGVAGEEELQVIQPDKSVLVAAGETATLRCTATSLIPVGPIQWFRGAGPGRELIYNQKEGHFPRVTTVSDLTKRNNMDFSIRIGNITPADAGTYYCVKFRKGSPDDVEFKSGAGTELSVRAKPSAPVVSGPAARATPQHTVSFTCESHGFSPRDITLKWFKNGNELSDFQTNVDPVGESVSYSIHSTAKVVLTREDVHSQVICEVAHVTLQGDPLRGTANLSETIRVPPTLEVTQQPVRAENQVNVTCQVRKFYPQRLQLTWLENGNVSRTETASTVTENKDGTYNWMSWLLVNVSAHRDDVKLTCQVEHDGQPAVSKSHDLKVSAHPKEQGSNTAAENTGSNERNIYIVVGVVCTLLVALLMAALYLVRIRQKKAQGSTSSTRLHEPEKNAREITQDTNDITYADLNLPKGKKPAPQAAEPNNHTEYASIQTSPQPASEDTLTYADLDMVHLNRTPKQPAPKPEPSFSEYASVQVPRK
T1 sequence (Q08722 whole entry, looked up): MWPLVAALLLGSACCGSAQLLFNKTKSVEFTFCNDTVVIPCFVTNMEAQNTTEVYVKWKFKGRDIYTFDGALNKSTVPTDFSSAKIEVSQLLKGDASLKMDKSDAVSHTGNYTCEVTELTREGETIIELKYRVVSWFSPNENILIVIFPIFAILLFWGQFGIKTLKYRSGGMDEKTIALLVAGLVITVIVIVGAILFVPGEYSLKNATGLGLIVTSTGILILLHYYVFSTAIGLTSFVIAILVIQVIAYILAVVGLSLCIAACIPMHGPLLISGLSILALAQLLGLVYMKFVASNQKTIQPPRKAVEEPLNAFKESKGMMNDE
Summary of the method: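 First, His-tagged CD47 and Eu-labelled anti-His antibody met the compound for 30 min; next, site-specifically biotinylated SIRPalpha was added for 30 min; finally streptavidin-APC was added before reading the TR-FRET ratio.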

[16] = target: T1, Tyrosine-protein phosphatase non-receptor type substrate 1 (Homo sapiens) + Leukocyte surface antigen CD47 (Homo sapiens); test: CD47-SIRPalpha protein protein interaction - HTRF assay qHTS validation (AID 1347058; active = well fitted curve in the direction sought with a large enough effect in the signal ratio, not every such curve was filed as active; the % refers to the signal ratio;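 note: recombinant soluble extracellular CD47 with His tag and biotinylated SIRPalpha domains; series mostly up to about 38 µM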)
Summary of the method: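 TR-FRET read (Ch1/Ch2 ratio) of soluble extracellular CD47 and Avi-biotinylated SIRPalpha domains in PBS pH 7.4 with 0.05% IGEPAL; 7-point compound titration. Sequential 30 min room-temperature steps; non-biotinylated SIRPalpha as control inhibitor.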

[17] = target: T1, Tyrosine-protein phosphatase non-receptor type substrate 1 (Homo sapiens) + Leukocyte surface antigen CD47 (Homo sapiens); test: CD47-SIRPalpha protein protein interaction - Alpha assay qHTS validation (AID 1347059);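 note: bead proximity luminescence from CD47 binding SIRPalpha after compound preincubation with SIRPalpha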
Summary of the method: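 Binding is measured by AlphaScreen proximity: Ni-NTA acceptor beads capture His-CD47, streptavidin donor beads capture biotin-SIRPalpha. Each of three additions (SIRPalpha with compound, CD47, beads) incubates 30 min at room temperature protected from light.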

[18] = qHTS assay to identify small molecule inhibitors of chordoma cells - UCH-2 (AID 1259356); note: series mostly up to about 46 µM

Measured: Potency

NC1CCC(Nc2nc(Nc3ccc(C(=O)N4CCCCC4)cc3)c3ncn(-c4cccc(F)c4)c3n2)CC1 (stereo not drawn)
inactive: [1] | [2] | [3] | [4] | [5] | [6] | [7] | [8]

O=c1c(-c2ccc(O)cc2)coc2cc(O)ccc12
inactive: [3] | [9] | [10] | [11] | [5] | [12] | [6] | [7] | [8]
active: [1] 11.8 µM

O=C1NC(=O)C(=Cc2ccc3nccnc3c2)S1
inactive: [13] | [5] | [6]
active: [1] 14.4 µM | [2] 11.5 µM | [3] 9.11 µM | [8] 8.12 µM

COc1cc2ncnc(Nc3ccc(F)c(Cl)c3)c2cc1OCCCN1CCOCC1
active: [1] 10.8 µM | [6] 38 µM | [7] 4.29 µM | [8] 1.71 µM and 8.41 µM

CC=CCC(C)C(O)C1C(=O)NC(CC)C(=O)N(C)CC(=O)N(C)C(CC(C)C)C(=O)NC(C(C)C)C(=O)N(C)C(CC(C)C)C(=O)NC(C)C(=O)NC(C)C(=O)N(C)C(CC(C)C)C(=O)N(C)C(CC(C)C)C(=O)N(C)C(C(C)C)C(=O)N1C (stereo not drawn)
inactive: [4]

O=c1c(-c2ccc(O)cc2)coc2cc(O[C@@H]3O[C@H](CO)[C@H](O)[C@H](O)[C@H]3O)ccc12
inactive: [2] | [3] | [4] | [14] | [13] | [5] | [6] | [7] | [8]

COc1ccc(Cc2nccc3cc(OC)c(OC)cc23)cc1OC
active: [1] 20.9 µM | [2] 18.7 µM | [4] 23.5 µM
inactive: [9] | [15] | [16] | [17] | [12]

CNC(=O)c1ccccc1Sc1ccc2c(C=Cc3ccccn3)n[nH]c2c1
active: [13] 4.18 µM | [8] 2.96 µM

O=C(CCCCCCC(=O)Nc1ccccc1)NO
active: [13] 4.61 µM and 3.66 µM and 6.62 µM | [6] 6.64 µM and 14.7 µM | [7] 4.22 µM and 5.9 µM | [8] 1.33 µM and 1.87 µM

COc1ccc(-c2coc3cc(O)ccc3c2=O)cc1
inactive: [1] | [2] | [3] | [4] | [13] | [5] | [6] | [7] | [8]

CC1(C)Cc2c(sc(NC(=S)NC(=O)c3ccccc3)c2C(=O)O)CO1
inactive: [3] | [14] | [13] | [5] | [6] | [8]
active: [1] 29.6 µM

CCC(CC)[C@H](NC(C)=O)[C@@H]1[C@H](O)[C@@H](C(=O)O)C[C@@H]1N=C(N)N
inactive: [1] | [2] | [3] | [4] | [13] | [5] | [6] | [7] | [8]

O=C(O)c1ccccc1C(=O)Nc1ccc(-c2ccccc2)cc1
inactive: [1] | [2] | [3] | [14] | [13] | [5] | [6] | [7] | [8]

O=C(O)c1cc(O)c2c(c1)C(=O)c1cccc(O)c1C2=O
inactive: [1] | [2] | [4] | [13] | [5] | [6] | [7] | [8]

COc1cc2nc(-c3ccc(N4CCN(C)CC4)cc3)nc(NCCN3CCOCC3)c2cc1OC
active: [1] 0.0166 µM | [2] 0.132 µM | [3] 0.0332 µM | [4] 0.0418 µM | [13] 7.31 µM | [5] 0.332 µM | [6] 0.523 µM | [7] 0.0743 µM | [8] 0.148 µM

O=C1Nc2ccc(Cl)cc2C(C#CC2CC2)(C(F)(F)F)O1 (stereo not drawn)
active: [3] 26.4 µM | [7] 29.6 µM
inactive: [6]

CC(C(=O)O)c1ccc(-c2ccccc2)c(F)c1 (stereo not drawn)
inactive: [3] | [18] | [13] | [5] | [6] | [8]
active: [1] 18.7 µM | [4] 11.8 µM

CC(C)OC(=O)C(C)(C)Oc1ccc(C(=O)c2ccc(Cl)cc2)cc1
inactive: [10] | [11] | [12] | [6] | [7]

Clc1ccc(COC(Cn2ccnc2)c2ccc(Cl)cc2Cl)cc1 (stereo not drawn)
active: [4] 18.7 µM

O=c1c(-c2ccc(O)cc2)coc2cc(OC3O[C@H](CO)[C@H](O)[C@H](O)[C@H]3O)cc(O)c12 (stereo partly drawn)
inactive: [5] | [8]
active: [1] 3.72 µM | [2] 7.43 µM | [3] 18.7 µM | [4] 10.5 µM | [7] 3.72 µM

COc1ccc(-c2cc(=O)c3c(O)cc(O)cc3o2)cc1O
active: [1] 5.26 µM | [2] 9.35 µM | [3] 13.2 µM | [4] 14.8 µM
inactive: [5]

O=C(Nc1ccccc1-c1cn2c(CN3CCNCC3)csc2n1)c1cnc2ccccc2n1
inactive: [5] | [6]
active: [2] 23.5 µM | [13] 26.4 µM | [7] 23.5 µM

O=c1cc(-c2ccccc2)oc2cc(O)cc(O)c12
inactive: [4] | [13] | [5] | [6] | [7]
